# Measured values from PubChem BioAssay AID743171 (National Center for Advancing Translational Sciences (NCATS), 2013).
# “And” between values parts separate entries of the source, which are not always exact repeats. Identical values can stand only once. Records with an inconclusive call do not appear. The source made the active and inactive calls. Calls follow the shape of the dose curve; as a rule, active = well fitted inhibition curve with a large enough effect; inconclusive = small, poorly fitted or top-dose-only effect; inactive = flat fitted curve, though single readings scatter.
# Target: 15-hydroxyprostaglandin dehydrogenase [NAD(+)] (Homo sapiens) (UniProt P15428)
# Assay: Extended Characterization of HPGD Inhibitors: Activity in Primary Assay (HPGD)
# Settings: recombinant HPGD, NADH fluorescence, PGE2 substrate
# From the text: The central role of HPGD is to inactivate prostaglandins such as prostaglandin E2 (PGE2) or prostaglandin D2 (PGD2). These prostaglandins are involved in a number of processes, including inflammation, differentiation, and cellular signaling, which makes HPGD an important target for pharmacological intervention. Inhibition of 15-PGDH (HPGD) activity was screened by utilizing prostaglandin as an electron donor and NAD+ as an electron acceptor/cofactor. An increase in the fluorescence intensity due to conversion of NAD+ to NADH was used to measure the enzyme activity. All compounds were screened using a qHTS approach, where compounds are assayed using at least seven concentrations to generate concentration-response curves for every compound. Briefly, qHTS uses an inter-plate dilution method where the first plate contains the highest concentration of a set of compounds in DMSO, while subsequent plates contain the same compounds in the same well locations, but at successive lower concentrations. NIH Chemical Genomics Center [NCGC] NIH Molecular Libraries Probe Centers Network [MLPCN] MLPCN Grant: MH084681 Assay Submitter (PI): Structural Genomics Consortium
# Three uL of enzyme (20 nM final concentration) were dispensed to 1536-well Greiner black solid bottom plates. Compounds (23 nL) were transferred via Kalypsys PinTool. The plates were incubated for 15 min at room temperature, and then 1 uL of substrate/cofactor solution (Substrate/cofactor solution: 1 mM NAD+ and 30 uM prostaglandin (Sigma, prostaglandin E2, #P5640)) were added to start the reaction. The plates were immediately transferred to and read 4 times every 30 seconds on a ViewLux High-throughput CCD imager (Perkin-Elmer) using 340 nm excitation and 450 nm emission fluorescence protocol. The fluorescence intensity difference between the last and the first time points, normalized against controls, was used to compute reaction progress.
# Chain of 15-hydroxyprostaglandin dehydrogenase [NAD(+)] (Homo sapiens) (P15428 whole entry, looked up): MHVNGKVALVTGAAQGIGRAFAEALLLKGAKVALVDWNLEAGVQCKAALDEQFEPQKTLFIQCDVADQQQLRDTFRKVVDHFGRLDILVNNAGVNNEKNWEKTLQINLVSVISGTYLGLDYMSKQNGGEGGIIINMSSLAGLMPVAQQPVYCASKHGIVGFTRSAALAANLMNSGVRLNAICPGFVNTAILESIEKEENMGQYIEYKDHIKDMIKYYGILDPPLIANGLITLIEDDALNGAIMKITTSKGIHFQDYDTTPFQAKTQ
row,SMILES,Potency
1,Cc1cccc(-n2cnc3cc(C(=O)N4CCCC(C)C4)ccc32)c1 (stereo not given),21.5 nM (active)
2,Cc1cc(-c2nnc3n2CCCCC3)c(C)n1-c1ccc(Cl)cc1,38.3 nM (active)
3,Cc1cc(-c2nnc3n2CCCCC3)c(C)n1-c1ccc(C(C)(C)C)cc1,85.7 nM (active) and 136 nM (active)
4,Cc1cc(-c2nnc3n2CCCCC3)c(C)n1-c1cccnc1,271 nM (active)
5,COc1ccc(-n2c(C)cc(-c3nnc4n3CCCCC4)c2C)cc1,85.7 nM (active)
